97 compounds from PubChem BioAssay AID430 (Sanford-Burnham Center for Chemical Genomics, 2006) can be followed below.

Screen size: about 63,000 compounds; about 1,100 (1.7%) were called active. Cut-off read from the data, not from the text of the source: active = cytotoxicity above about 50%; inactive = the rest. What follows is part of a selection rich in actives, with near analogues and random picks from the rest. Entries with a potency or affinity are not part of this list.

A short description of this test: cytotoxicity in HPDE-C7 cells, cell-based, fluorescence, HTS (AID 430).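 Note: cells exposed to compound for 48 hours before viability readout; 0% = vehicle and 100% = reference cytotoxic drug.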 To be noted: HPDE-C7 pancreatic duct cells viability, at 10 µM, hits give high values.
Consider `CNS(=O)(=O)c1ccc(NC(=O)C(CCSC)NC(N)=O)cc1` (configuration not stated), for which the cytotoxicity is 0.9% (inactive).

Consider `CCOc1ccc(-c2nc(N)nc(C)c2-c2ccc(OC)c(OC)c2)c(O)c1`, for which the cytotoxicity was 3.7% (inactive).

For `Cc1ccc(S(=O)(=O)C(C#N)c2nc3ccccc3nc2N2CCCC2)cc1C` (configuration not stated), the cytotoxicity was 53.9% (active). For `O=C(Nc1cccc2nsnc12)c1ccc2c(c1)OCCO2` the value was -5.8% (inactive); for `CCOC(=O)C1CCCN(C2CC(=O)N(c3ccc(C)c(C)c3)C2=O)C1` (configuration not stated), -3.2% (inactive). For the compound `O=c1oc(-c2cccs2)nc2sc3c(c12)CCCCC3`, the cytotoxicity is 52% (active). For `CCC1(CC)Nc2ccccc2C(=O)N1c1ccc(NC(C)=O)cc1` the value was 10.6% (inactive); for `Cc1ccc(-c2csc3nc(C)n(-n4c(C)ccc4C)c(=O)c23)o1`, 10.1% (inactive). The figure for `O=C(NC1=NCCS1)Nc1ccccc1` is 1.2% (inactive); for `O=S(=O)(c1ccccc1Cl)N1CCCC(c2nc(-c3cccnc3)no2)C1` (configuration not stated) it is 2% (inactive). For `O=C(COc1cc(Cl)c(Cl)cc1Cl)Nc1ccncc1` the value was 14.9% (inactive). Take `O=C(NCCCO)c1nc2ccccc2s1`: the cytotoxicity was 5.3% (inactive). The figure for `Cc1ccc(NCc2nnc(SCC(=O)Nc3cccc(O)c3)n2CC2CCCO2)c(C)c1` (configuration not stated) is 8.8% (inactive). For `CN(C)c1ccc(S(=O)(=O)c2ccc(Cl)cc2)cc1` the value was 1% (inactive); for `Cc1ccc2[nH]c(=O)c(CN(CCc3ccccc3)C(=O)N3CCOCC3)cc2c1`, 5.9% (inactive). For the compound `CCCCN(CC)S(=O)(=O)c1ccc(C(=O)Nc2nnc(CSC)o2)cc1`, the cytotoxicity was 23.6% (inactive). For `Cc1nn(CC(=O)NCc2ccccc2)c(=O)c2ccccc12` the value was -4.9% (inactive); for `O=C(NC1CCS(=O)(=O)C1)c1cn(-c2ccccc2)nc1-c1ccccc1` (configuration not stated), 59.8% (active). For `OCCNc1ncnc2c1c(-c1ccccc1)c(-c1ccccc1)n2Cc1ccco1` the value was 37.5% (inactive). The figure for `Cc1oc(-c2ccc(F)cc2)cc1-c1nn2c(-c3ccco3)nnc2s1` is -18% (inactive); for `COCCn1c(SCC(=O)N2CCCC2)nnc1-c1ccoc1C` it is 5.7% (inactive); for `COc1ccc(CN(C)C2CCCCC2)cc1` it is 12.6% (inactive). As for `C=CCn1c(SCC(=O)NCc2ccco2)nc2sc3c(c2c1=O)CCCCC3`, the cytotoxicity is 2.9% (inactive).

Take `CCOC(=O)c1c(CN2CCCCC2C)oc2ccc(OC)cc12` (configuration not stated): the cytotoxicity was 3.6% (inactive).

Consider `O=C(O)C1CCC(CNCc2cccnc2)CC1` (configuration not stated), for which the cytotoxicity is -8.3% (inactive).

For the compound `Cn1c(NCC(O)c2ccccc2)nc2c1c(=O)n(Cc1ccc(Cl)c(Cl)c1)c(=O)n2C` (configuration not stated), the cytotoxicity is 69% (active).

For `CCOCCCNS(=O)(=O)c1ccc2c(c1)CCN2C(=O)CC`, the cytotoxicity was -23.1% (inactive).

For `CC(=O)C1=C(O)C(=O)N(Cc2ccco2)C1c1ccc(F)cc1` (configuration not stated), the cytotoxicity was -1.4% (inactive). For `CC(C)CCNc1nc2c(c(=O)n(Cc3cccc(F)c3)c(=O)n2C)n1C` the value was 35.2% (inactive); for `CCc1ccc(S(=O)(=O)NCc2csc(-c3cccnc3)n2)s1`, -5% (inactive); for `O=C(Nc1nnc(-c2cccs2)o1)c1cccc(C(F)(F)F)c1`, 78.7% (active). For `O=C(NCc1ccco1)C1OCCc2ccccc21` (configuration not stated) the value was -15.1% (inactive); for `Cc1nn(CC(O)Cn2c3c(c4ccccc42)CCN(C)C3=O)c(C)c1Br` (configuration not stated), -4.2% (inactive). Regarding `CCNc1nc(NC(C)C)nc(N(C#N)CCOc2ccc(Cl)cc2Cl)n1`, the cytotoxicity was 94.5% (active). For `CCS(=O)(=O)N1CCCC(C(=O)NCc2ccc3c(c2)OCO3)C1` (configuration not stated) the value was -13.3% (inactive). The figure for `CCCc1nc(N2CCCC2)c(C#N)c2c1CCCC2` is 51.6% (active); for `CCCCCC(=O)Nc1ccc(Cl)cn1` it is -14.3% (inactive); for `CC(OC(=O)C1CCN(S(=O)(=O)c2ccccc2)CC1)C(=O)Nc1ncc(Cl)cc1Cl` (configuration not stated) it is -0.7% (inactive). For `Cc1cc(C)c2c3c(c(-c4ccccc4)n2n1)c(=O)n(C)c(=O)n3C` the value was -6.5% (inactive); for `Cc1cccc(N2CCN(C(=O)c3cc4c(=O)n(C)c5ccccc5c4n3C)CC2)c1C`, 61.6% (active). Regarding `CCC(=O)OC1=C2C(=Nc3c(c(=O)n(C)c(=O)n3C)C2c2ccccc2)c2ccccc21` (configuration not stated), the cytotoxicity is 0.2% (inactive). `CCOC(=O)c1c(NC(=O)CN2CCOCC2)sc2c1CCCC2=O`: the cytotoxicity is 3.3% (inactive). The figure for `CCCCOC(=O)C(C)Nc1n[nH]c(=O)[nH]c1=O` (configuration not stated) is 8.9% (inactive); for `Cc1c(C(=O)NCc2cccnc2)oc2ccc(S(=O)(=O)N3CC(C)CC(C)C3)cc12` (configuration not stated) it is 43% (inactive); for `CCc1[nH]nc2c1C(c1cccc(OC(=O)N3CCOCC3)c1)C(C#N)=C(N)O2` (configuration not stated) it is -34.3% (inactive).

Turning to `COc1cccc(C2=CC(c3ccc(N(C)C)cc3)n3nnnc3N2)c1` (configuration not stated), the cytotoxicity is -3% (inactive). For `c1ccc2[nH]c(CN3CCN(c4ncnc5c4oc4ccccc45)CC3)nc2c1` the value was -2.8% (inactive); for `Cc1ccc(NS(=O)(=O)c2ccc(OCC(=O)NCc3ccco3)cc2)cc1`, 6.8% (inactive).

Turning to `Cc1cc(C(=O)CN2C(=O)c3ccccc3C2=O)c(C)n1C1CC1`, the cytotoxicity is 6.6% (inactive).

Regarding `Cc1sc2ncnc(Sc3nnnn3-c3ccccc3)c2c1C`, the cytotoxicity was 71% (active).

As to `CCOCC(=O)Nc1ccc(S(=O)(=O)NCCc2ccccc2)cc1`, the cytotoxicity was 4.2% (inactive). For `Cc1ccc(C)c(Cn2c(=O)n(CCC(=O)NCc3ccco3)c(=O)c3ccccc32)c1` the value was -14.5% (inactive); for `Cc1ccc(NC(=O)N2CCC(C(=O)NCCC3=CCCCC3)CC2)cc1`, -6.2% (inactive). For `Cc1cc(Cl)ccc1OCCCC(N)=O`, the cytotoxicity is -4.7% (inactive). The figure for `Cc1cc(=O)oc2cc(OCC(=O)N3CCc4ccccc4C3)ccc12` is -25.1% (inactive); for `CCCOC(=O)Nc1nc2ccccc2o1` it is -8.2% (inactive); for `O=C(Nc1cccc(Cl)c1N1CCCC1)c1ccc(Br)o1` it is 75% (active). For `CCC(=O)Nc1ccc(NC(=O)c2cc3ccccc3o2)cc1` the value was -18.1% (inactive). Turning to `O=C(O)C1CC(=O)N(Cc2ccccc2)C1` (configuration not stated), the cytotoxicity was -5.6% (inactive).

In the case of `CSc1cccc(-n2cc(-c3ccc4c(c3)OCO4)[nH]c2=O)c1`, the cytotoxicity is 52.8% (active). `Cc1ccc(CS(=O)(=O)CCC(=O)NCCN2CCCCC2C)cc1` (configuration not stated): the cytotoxicity is 7.5% (inactive). The figure for `CC1(C)Cc2ccccc2-c2nc(NCCO)n(-c3ccccc3)c(=O)c21` is -0.1% (inactive); for `Cc1nc(SCC(=O)CC(=O)OC(C)C)c(C#N)c(C)c1C` it is -1.2% (inactive); for `O=C1CCC(=O)N1CC(=O)N1c2ccccc2Sc2ccccc21` it is -7.4% (inactive). The figure for `COc1cccc(NC(=O)N2CCN(c3ccc(C(F)(F)F)cn3)CC2)c1` is 1% (inactive); for `CCn1cc(C(=O)N2CCCC2)c(=O)c2cc(S(=O)(=O)N3CCOCC3)ccc21` it is -4.3% (inactive); for `Cc1c(NC(=O)Nc2ccc(Cl)c(Cl)c2)c(=O)n(-c2ccccc2)n1C` it is 65.8% (active). The figure for `CCOc1ccc(C2CC(=O)c3c([nH]c(C(=O)OC)c3C)C2)cc1OC` (configuration not stated) is 2.6% (inactive); for `O=C(Nc1cc(=O)c2ccccc2o1)N1CCCCC1` it is -24.9% (inactive). With `Cc1nc2c(o1)CCc1ccccc1C2N1CCN(C)CC1` (configuration not stated), the cytotoxicity was -16.4% (inactive).

Consider `O=C(c1cc(-c2ccncc2)nc2ccc(Br)cc12)N1CCN(c2ccccn2)CC1`, for which the cytotoxicity was 12.7% (inactive).

In the case of `c1ccc2c(c1)oc1c(NCc3ccc4c(c3)OCO4)ncnc12`, the cytotoxicity is -2.2% (inactive). Take `O=C(CSc1nnc(C2COc3ccccc3O2)o1)N1CCCc2ccccc21` (configuration not stated): the cytotoxicity was -5.7% (inactive). The figure for `N#Cc1c2c(c(=S)n(-c3ccccc3)c1N)CCCC2` is 1.6% (inactive); for `NS(=O)(=O)c1ccc(S(=O)(=O)N(Cc2ccccc2F)CC2CCCO2)cc1` (configuration not stated) it is -0.3% (inactive).

On to `N#Cc1nc(-c2ccc(F)cc2)oc1NCc1ccccc1`, for which the cytotoxicity was -17.1% (inactive).

As to `Clc1ccccc1Cn1nnc2c(Nc3ccccc3)ncnc21`, the cytotoxicity is -6.8% (inactive). For `Clc1ccc(-n2nnnc2-c2ccccc2)cc1` the value was -17.1% (inactive). The figure for `CCCCn1c(CCC(=O)O)ccc1-c1cccs1` is -30.1% (inactive). For `O=C1CC(c2ccncc2)c2cc3c(cc2N1)OCCO3` (configuration not stated) the value was -10.2% (inactive).

Consider `O=C(Nc1ccc(OC(=O)c2ccco2)cc1)c1ccco1`, for which the cytotoxicity was -10.9% (inactive).

On to `O=C(Cc1cn2ccsc2n1)Nc1nc2c(s1)CCCC2`, for which the cytotoxicity is 6.8% (inactive). For `Cc1cnc(NC(=O)CSc2ncc(-c3ccccc3)n2Cc2ccco2)s1` the value was -1% (inactive); for `Cc1ccc2c(c1)[nH]c1c(N3CCN(Cc4ccc5c(c4)OCO5)CC3)ncnc12`, -17.1% (inactive); for `Cc1cccc(NC(=O)NCCN2C(=O)C3C4C=CC(C4)C3C2=O)c1` (configuration not stated), 0.7% (inactive). For `CCOc1ccc(NS(=O)(=O)c2ccc3[nH]c(=O)oc3c2)cc1`, the cytotoxicity was -0.3% (inactive). The figure for `CCn1cc(SCC(=O)NCc2ccc3c(c2)OCO3)c2ccccc21` is 4.6% (inactive); for `COc1ccc(C(=O)C(c2ccccc2)N2CCOCC2)cc1` (configuration not stated) it is -4.6% (inactive); for `CSc1nc(=NC(C)=O)ss1` it is -2% (inactive). `COC(=O)c1[nH]c2cc(OC)ccc2c1NC(=O)CCN1CCN(Cc2ccc3c(c2)OCO3)CC1`: the cytotoxicity is -20.7% (inactive). On to `COc1ccc(N(C)S(=O)(=O)c2cccc3cccnc23)c(OC)c1`, for which the cytotoxicity was 51.4% (active). For `CC1CCCN(C(=O)CSc2nnc(-c3cccnc3)n2C2CCCCC2)C1` (configuration not stated) the value was -23.2% (inactive); for `COc1ccccc1Oc1cc(C#N)c(C#N)cc1-n1nnc2ccccc21`, -8.8% (inactive); for `CCN1CCN(c2ncc3c(n2)CC(c2cc(OC)c(OC)c(OC)c2)CC3=O)CC1` (configuration not stated), 58.9% (active). As to `C/C(NCCN1CCOCC1)=C(\C#N)C(N)=O`, the cytotoxicity is -5.5% (inactive). For `COc1ccc(C(CC(=O)O)NC(=O)c2ccco2)cc1OC` (configuration not stated) the value was -6.5% (inactive).

As to `CCOCCN1CCN(c2c(C)c(C)nc3cc(-c4cc(OC)cc(OC)c4)nn23)CC1`, the cytotoxicity is 21.4% (inactive).
